{"source": "PubChem BioAssay (EPA / NIEHS)", "note": "Records with an inconclusive call do not appear. Activity calls are given as the source filed them. How the source made its calls: active means hit-call score of the fitted dose curve at least 0.9, where 1 is the maximum; inconclusive means response in the unintended direction; inactive means score below 0.9.", "data": [{"target": "human Protein Tyrosine Phosphatase Non-receptor Type 9 (PTPN9), PTPN9 (gene 5780) (UniProt P43378)", "sequence (P43378 whole entry, looked up)": "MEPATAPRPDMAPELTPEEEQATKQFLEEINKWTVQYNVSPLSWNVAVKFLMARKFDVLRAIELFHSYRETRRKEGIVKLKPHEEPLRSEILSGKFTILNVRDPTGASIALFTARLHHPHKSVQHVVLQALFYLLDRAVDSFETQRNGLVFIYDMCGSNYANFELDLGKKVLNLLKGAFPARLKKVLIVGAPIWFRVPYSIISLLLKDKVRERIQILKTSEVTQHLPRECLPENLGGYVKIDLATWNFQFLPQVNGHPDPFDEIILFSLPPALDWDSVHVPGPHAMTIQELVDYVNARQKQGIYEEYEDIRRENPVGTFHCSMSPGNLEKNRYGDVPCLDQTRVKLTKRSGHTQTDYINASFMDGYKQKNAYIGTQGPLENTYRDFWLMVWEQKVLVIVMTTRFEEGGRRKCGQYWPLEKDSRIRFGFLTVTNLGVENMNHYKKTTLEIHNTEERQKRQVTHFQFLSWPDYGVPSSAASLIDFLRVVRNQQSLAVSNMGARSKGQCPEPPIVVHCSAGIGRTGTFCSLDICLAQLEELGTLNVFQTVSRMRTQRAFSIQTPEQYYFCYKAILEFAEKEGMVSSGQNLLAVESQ", "assay": "NVS_ENZ_hPTPN9: NovaScreen (NVS) Enzymatic Assay for human Protein Tyrosine Phosphatase Non-receptor Type 9 (PTPN9) (AID 2283209)", "procedure,_shortened": "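Sf9-expressed enzyme in a cell-free assay, fluorescence read 1.33 h after dosing with mobility-shift separation of substrate and product. Tested at 25 uM in duplicate, then up to 50 uM; signal loss versus DMSO.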", "values": [{"smiles": "Clc1ccc(C(c2ccc(Cl)cc2)C(Cl)(Cl)Cl)cc1", "outcome": "inactive"}, {"smiles": "Nc1ccc(Oc2ccc(N)cc2)cc1", "outcome": "inactive"}, {"smiles": "ClC1=C(Cl)[C@]2(Cl)[C@H]3[C@H]([C@@H]4C=C[C@H]3C4)[C@@]1(Cl)C2(Cl)Cl", "outcome": "inactive"}, {"smiles": "CCN(CC)CCO", "outcome": "inactive"}, {"smiles": "CCCCCOC(=O)c1ccccc1C(=O)OCCCCC", "outcome": "inactive"}]}, {"target": "human Protein Tyrosine Phosphatase Receptor Type C (PTPRC), PTPRC (gene 5788) (UniProt P08575)", "sequence (P08575 whole entry, looked up)": "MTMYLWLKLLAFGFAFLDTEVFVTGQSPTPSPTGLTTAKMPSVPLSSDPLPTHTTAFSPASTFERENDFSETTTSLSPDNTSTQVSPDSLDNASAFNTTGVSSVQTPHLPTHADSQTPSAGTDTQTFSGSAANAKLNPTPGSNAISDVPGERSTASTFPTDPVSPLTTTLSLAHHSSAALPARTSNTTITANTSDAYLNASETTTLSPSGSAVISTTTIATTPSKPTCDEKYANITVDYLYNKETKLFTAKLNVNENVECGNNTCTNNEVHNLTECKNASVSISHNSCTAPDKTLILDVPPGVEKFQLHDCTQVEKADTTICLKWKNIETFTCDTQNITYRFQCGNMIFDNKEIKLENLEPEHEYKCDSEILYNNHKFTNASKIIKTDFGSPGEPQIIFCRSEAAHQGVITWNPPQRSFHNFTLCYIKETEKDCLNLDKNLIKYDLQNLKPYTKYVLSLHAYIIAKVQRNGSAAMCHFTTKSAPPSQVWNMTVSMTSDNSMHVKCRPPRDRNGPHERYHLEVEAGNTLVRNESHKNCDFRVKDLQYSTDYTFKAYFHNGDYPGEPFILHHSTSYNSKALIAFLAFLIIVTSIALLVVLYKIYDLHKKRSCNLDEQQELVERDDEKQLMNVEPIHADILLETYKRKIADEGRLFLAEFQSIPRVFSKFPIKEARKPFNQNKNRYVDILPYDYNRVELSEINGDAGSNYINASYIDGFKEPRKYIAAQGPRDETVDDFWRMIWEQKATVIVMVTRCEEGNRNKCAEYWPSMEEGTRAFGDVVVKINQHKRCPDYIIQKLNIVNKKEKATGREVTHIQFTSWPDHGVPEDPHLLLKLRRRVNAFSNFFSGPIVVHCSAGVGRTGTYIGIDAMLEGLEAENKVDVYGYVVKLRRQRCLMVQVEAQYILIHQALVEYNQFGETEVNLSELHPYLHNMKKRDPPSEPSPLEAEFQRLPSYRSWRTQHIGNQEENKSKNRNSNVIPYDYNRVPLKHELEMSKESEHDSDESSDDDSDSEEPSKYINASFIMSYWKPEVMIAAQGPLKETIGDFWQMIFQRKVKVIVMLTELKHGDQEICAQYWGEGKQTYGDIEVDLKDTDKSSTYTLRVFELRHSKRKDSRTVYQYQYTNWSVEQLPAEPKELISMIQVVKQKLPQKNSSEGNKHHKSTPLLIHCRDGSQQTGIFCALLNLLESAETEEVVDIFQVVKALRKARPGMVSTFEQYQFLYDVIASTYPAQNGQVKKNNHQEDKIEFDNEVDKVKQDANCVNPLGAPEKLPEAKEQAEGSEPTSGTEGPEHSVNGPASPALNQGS", "assay": "NVS_ENZ_hPTPRC: NovaScreen (NVS) Enzymatic Assay for human Protein Tyrosine Phosphatase Receptor Type C (PTPRC) (AID 2283212)", "procedure,_shortened": "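Absorbance-based phosphatase activity of human PTPRC protein extracted from yeast was measured 1 h post-dosing. Compounds first tested at 25 uM in duplicate, then those passing threshold in singleton concentration series to 50 uM.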", "values": [{"smiles": "[O-][Cl+]O", "outcome": "inactive"}, {"smiles": "COC(=O)c1ccccc1N", "outcome": "inactive"}, {"smiles": "CN(C)C(=O)Nc1ccc(Cl)cc1", "outcome": "inactive"}, {"smiles": "O=[N+]([O-])c1ccc(Oc2ccc(Cl)cc2Cl)cc1", "outcome": "inactive"}, {"smiles": "CC(C)(C)C(O)(CCc1ccc(Cl)cc1)Cn1cncn1", "note": "(stereo not drawn)", "outcome": "inactive"}, {"smiles": "CN(C)[C@@H]1C(=O)C(C(N)=O)=C(O)[C@@]2(O)C(=O)C3=C(O)c4c(O)cccc4[C@@](C)(O)[C@H]3C[C@@H]12", "AC50": "15.6 µM (active)"}, {"smiles": "c1ccc(NNc2ccccc2)cc1", "AC50": "18.2 µM (active)"}, {"smiles": "ClCCOCCCl", "outcome": "inactive"}, {"smiles": "Cc1cccc(N)c1N", "AC50": "15.8 µM (active)"}]}, {"target": "human Rho Associated Coiled-coil Containing Protein Kinase 1 (ROCK1), ROCK1 (gene 6093) (UniProt Q13464)", "sequence (Q13464 whole entry, looked up)": "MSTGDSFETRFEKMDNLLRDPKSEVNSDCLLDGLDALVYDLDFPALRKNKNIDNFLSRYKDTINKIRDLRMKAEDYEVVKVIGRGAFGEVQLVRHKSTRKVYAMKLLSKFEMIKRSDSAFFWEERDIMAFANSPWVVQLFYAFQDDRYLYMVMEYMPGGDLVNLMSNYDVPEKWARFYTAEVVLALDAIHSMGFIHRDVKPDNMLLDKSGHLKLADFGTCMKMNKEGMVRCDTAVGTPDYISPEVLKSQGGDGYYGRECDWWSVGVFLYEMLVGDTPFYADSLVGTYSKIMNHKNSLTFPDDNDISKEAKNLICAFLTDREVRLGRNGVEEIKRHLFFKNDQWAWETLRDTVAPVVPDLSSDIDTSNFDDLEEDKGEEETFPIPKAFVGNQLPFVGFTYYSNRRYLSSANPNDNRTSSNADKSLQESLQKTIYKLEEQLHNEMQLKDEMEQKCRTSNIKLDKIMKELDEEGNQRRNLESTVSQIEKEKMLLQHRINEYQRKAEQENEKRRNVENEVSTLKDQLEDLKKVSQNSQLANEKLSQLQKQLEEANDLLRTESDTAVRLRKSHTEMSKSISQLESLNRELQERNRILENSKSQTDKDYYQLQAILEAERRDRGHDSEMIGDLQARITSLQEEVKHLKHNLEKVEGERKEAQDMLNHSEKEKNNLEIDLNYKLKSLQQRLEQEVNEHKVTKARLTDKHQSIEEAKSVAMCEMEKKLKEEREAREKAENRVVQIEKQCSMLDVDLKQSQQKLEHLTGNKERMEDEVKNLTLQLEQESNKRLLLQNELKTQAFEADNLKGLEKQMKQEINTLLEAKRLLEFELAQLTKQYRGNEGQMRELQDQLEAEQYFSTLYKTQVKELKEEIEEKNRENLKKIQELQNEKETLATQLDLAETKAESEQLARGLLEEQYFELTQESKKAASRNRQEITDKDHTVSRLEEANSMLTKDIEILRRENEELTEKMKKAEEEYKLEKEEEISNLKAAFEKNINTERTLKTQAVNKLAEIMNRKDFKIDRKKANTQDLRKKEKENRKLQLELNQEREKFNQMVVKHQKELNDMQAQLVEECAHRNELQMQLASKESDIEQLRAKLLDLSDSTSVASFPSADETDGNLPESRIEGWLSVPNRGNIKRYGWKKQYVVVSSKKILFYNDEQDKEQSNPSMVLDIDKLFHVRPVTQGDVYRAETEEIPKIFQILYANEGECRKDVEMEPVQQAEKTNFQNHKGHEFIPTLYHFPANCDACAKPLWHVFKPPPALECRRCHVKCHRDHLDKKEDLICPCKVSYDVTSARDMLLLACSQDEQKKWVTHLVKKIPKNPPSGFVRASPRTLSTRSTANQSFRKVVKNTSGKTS", "assay": "NVS_ENZ_hROCK1: NovaScreen (NVS) Enzymatic Assay for human Rho Associated Coiled-coil Containing Protein Kinase 1 (ROCK1) (AID 2283214)", "procedure,_shortened": "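Compounds first run in duplicate at 25 uM against recombinant human ROCK1, then followed in concentration series. Kinase activity was read 1 h post-dosing by fluorescence with mobility-shift separation, as signal loss relative to DMSO.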", "values": [{"smiles": "ClC1=C(Cl)C2(Cl)C3C(Cl)C=CC3C1(Cl)C2(Cl)Cl", "note": "(stereo not drawn)", "outcome": "inactive"}, {"smiles": "CCCCCCCCCCCCCN1CC(C)OC(C)C1", "note": "(stereo not drawn)", "outcome": "inactive"}, {"smiles": "CS(=O)(=O)NC(=O)c1cc(Oc2ccc(C(F)(F)F)cc2Cl)ccc1[N+](=O)[O-]", "outcome": "inactive"}, {"smiles": "CCCCCCCCOC(=O)c1ccc(C(=O)OCCCCCCCC)c(C(=O)OCCCCCCCC)c1", "outcome": "inactive"}]}]}
